According to publication PMC12136788:
Substitutions are numbered along the chain they refer to. Over roughly 5,800 sequences, “enrichment r” has its median near 0.68; the highest 2% begin near 11. Only a selection was taken, and the highest values are over-represented in it overall.

T1: UNK ZnF1-6 (called full-length) (human, UniProt Q9C0B0 30-357)
T1 sequence: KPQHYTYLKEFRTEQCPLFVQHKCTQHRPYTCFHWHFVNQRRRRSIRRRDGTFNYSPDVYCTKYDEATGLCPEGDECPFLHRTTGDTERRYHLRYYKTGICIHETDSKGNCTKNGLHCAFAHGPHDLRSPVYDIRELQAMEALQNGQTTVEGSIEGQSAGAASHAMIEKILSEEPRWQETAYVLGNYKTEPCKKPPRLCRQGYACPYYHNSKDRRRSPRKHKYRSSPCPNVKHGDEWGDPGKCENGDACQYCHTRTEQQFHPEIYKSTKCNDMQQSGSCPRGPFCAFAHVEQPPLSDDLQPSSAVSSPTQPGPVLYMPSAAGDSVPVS

B1: chr11:107429260:107429366:-|CDS|ENSG00000152404|unk|total|mutant (ssRNA)
RNA: GGGAGUUCUACAGUCCGACGAUCGAGGAAACCCACAUAUUCAGAUAAAGCACAAAAUUGUCAAGAAAGCCGAGAAUCAGACUCCGUAAAAUAUGGUAACAGUUCAAGGGACCGAUAUGCUACAACAGAUACUGCAAAAAACCGCAACAGAGGAUUGAGCAUCA
B2: chr10:92030471:92030572:+|3pUTR|ENSG00000095564|unk|total|mutant (ssRNA)
RNA: GGGAGUUCUACAGUCCGACGAUCUAUUUUUUUAUUAACUAUUUAUUUGCCCGUUCCAUAAACCAGCUCUUUAACACCGCUUACCGUAAUUGAUAUUUUCUCCGAAUAAGUACAGAGCAAUAUAUCAUUAAAGGGCUAUGAAGGCAACAGAGGAUUGAGCAUCA
B3: chr11:69653362:69653473:+|3pUTR|ENSG00000110092|msi1_unk|FALSE|overlapping (ssRNA)
RNA: GGGAGUUCUACAGUCCGACGAUCACUGCCAUGUACUAGUUUUAGUUUUCUCUUAGAACAUUGUAUUACAGAUGCCUUUUUUGUAGUUUUUUUUUUUUUUAUGUGAUCAAUUUUGACUUAAUGUGAUUACUGCUCUAUUCCAAACAACAGAGGAUUGAGCAUCA
B4: ENSG00000136451:be:win_3351|3pUTR|ENSG00000136451|bound_else_gene|NA|bound_elsewhere_windowed (ssRNA)
RNA: GGGAGUUCUACAGUCCGACGAUCGAAGGCAACACAUUCCUACACUUUUAAUGUAUAUGUUUGUUAUAAUGUCCAUGUAAACAUGCCCUAUGUUUGUGCCUUUUAAUUAGUUUGUCUCAAUAAACAAAAUGUAGAGAAAAAUAUCAACAGAGGAUUGAGCAUCA
B5: chr19:9526975:9527076:-|3pUTR|ENSG00000130818|unk|FALSE|unique (ssRNA)
RNA: GGGAGUUCUACAGUCCGACGAUCCCUCUCAGACCUUCCAUCAUUACUAUAUUUCACUUUUAUGCCUAUAAACACACACAAAUUAGCAUAUGUAAUCUAAUACAUUGUAGCUAUUUUUCAGAAGUUAUCAGAUCAAUUAAGUAUCAACAGAGGAUUGAGCAUCA
B6: chr7:115017934:115018035:+|3pUTR|ENSG00000135272|unk|FALSE|unique (ssRNA)
RNA: GGGAGUUCUACAGUCCGACGAUCUGAGAUGAAACGUAGUUUCUAGUUAUAUCAUUACUUAAAGGGCUUAAAAAGAAAAAACUUAGCAAACUUUUGAAUCUUUCUUUUAUUGCUAUUUACACAUACAUACACACAUACAAAACCCAACAGAGGAUUGAGCAUCA
B7: chr10:92030471:92030572:+|3pUTR|ENSG00000095564|unk|FALSE|unique (ssRNA)
RNA: B2 RNA with C50U, C51A, C76U, C77A, C83U, C84A, C101U, C102A
B8: chr17:44253117:44253371:-|CDS|ENSG00000004939|control|control|control (ssRNA)
RNA: GGGAGUUCUACAGUCCGACGAUCCAAACCUGAGCGCAAGAUGGUCAAGGGCUCCGGCUUCCACCUGGACCUGCUGCUGGUAGUAGGCAUGGGUGGGGUGGCCGCCCUCUUUGGGAUGCCCUGGCUCAGUGCCACCACCGUGCGCAACAGAGGAUUGAGCAUCA
B9: chr6:105096826:105097152:-|3pUTR|ENSG00000112276|msi1|FALSE|unique (ssRNA)
RNA: GGGAGUUCUACAGUCCGACGAUCACUUGCAACCUAGUUUUAAAAUACAUGAGGAUUUUAUGAAAGCUUUAUACAGACAUUUAUAGGAAACUCAUUCUUUGAUUUUAGGUGCCAUUUAAAUUGAUAACACUUACUUUAUAAAAACAACAGAGGAUUGAGCAUCA
B10: chr10:91630394:91630495:-|CDS|ENSG00000119938|unk|total|mutant (ssRNA)
RNA: GGGAGUUCUACAGUCCGACGAUCCUUGGACCUUAAUGAUAUCUCCUCUGCCUUAAAACACCACGAGGAGAAAAACUUGAUUUCCGAUUUCCCUCAGCCUUCAACCGAUUACUUAAGUUUCCGGAGCCACUUUCAGAAGAACUUCAACAGAGGAUUGAGCAUCA
B11: chr11:20048915:20049016:+|CDS|ENSG00000166833|unk|total|mutant (ssRNA)
RNA: GGGAGUUCUACAGUCCGACGAUCGAGCAGUGGGAGCAGCAGUCCUCUCUACAGCAAGAAUGUGGACCUCAACCAGUCUCCGCCCGCCUCCAGCCCCAGCUCAGCCCACUCGGCCCCUUCCAACAGCCUCACCUGGGGCACCAACAACAGAGGAUUGAGCAUCA
B12: chr1:178479239:178479534:-|three_prime_utr|ENSG00000188585|control|control|control (ssRNA)
RNA: GGGAGUUCUACAGUCCGACGAUCCAGUUUCUGUUUCAUGCAAUCUUCUCUGGAUUUUGAGUAAAUUUUAAUUUUUUAAUCCCUAGUAGAACAAGAUUAGGAAGAACUCGACAUGUGCCAAAAAGCACAGACCUACAACUAACACAACAGAGGAUUGAGCAUCA
B13: chr1:214641902:214642005:+|CDS|ENSG00000117724|unk|total|mutant (ssRNA)
RNA: GGGAGUUCUACAGUCCGACGAUCAGAAAUCAAUGUAAUUUUAAACCUCAGAUGGAUCUUGAAGUUAAAGAAAUUUCUCCCGACCGUUAUAAUGCGCAGUUGGUGCAAUCCGAAGCUAUGCUAAGAAAUAAGGAAUUAAAACUUCAACAGAGGAUUGAGCAUCA
B14: chr20:31664451:31666086:-|three_prime_utr|ENSG00000171552|control|control|control (ssRNA)
RNA: GGGAGUUCUACAGUCCGACGAUCAUGCAGCCCAUGCCCACCUGCCCAUCACAGGGUUGGGCCCAGAUCUGGUCCCUUGCAGCUAGUUUUCUAGAAUUUAUCACACUUCUGUGAGACCCCCACACCUCAGUUCCCUUGGCCUCACAACAGAGGAUUGAGCAUCA
B15: chr10:100209595:100209696:-|CDS|ENSG00000213341|unk|FALSE|unique (ssRNA)
RNA: GGGAGUUCUACAGUCCGACGAUCACUUCUUUCAGAGACAGGAAUUUCUCUGGAUCCUCGGAAACCAGCCUCUCAAUGUGUUCUAGAUGGAGUUGUAAGAAAAUUAAUUAUAAUAUCCCUAGAGUAUGUGAAAUCUAGAGGGAUCAACAGAGGAUUGAGCAUCA
B16: chr8:80637648:80637749:-|3pUTR|ENSG00000164684|unk|FALSE|unique (ssRNA)
RNA: GGGAGUUCUACAGUCCGACGAUCUGCGCUUAGCUGCAAAGUGCCUGUCAGCAGCUCCAGGCACCAACAAGGUGCCCUUUUAUUAGACAAUUCCUGCCCGAACAUAACCAUAUUGCAGAUGAAAAUUUUCAAUAGAGAAUGACACAACAGAGGAUUGAGCAUCA
B17: chr12:81257974:81259660:-|three_prime_utr|ENSG00000139220|control|control|control (ssRNA)
RNA: GGGAGUUCUACAGUCCGACGAUCAUGACUUAUUAAAAGCUGAAAAAUGUGAUUUUUGGGGGGAGUCAGAUAUUACAUUUGAUUAGUUUACUACAAAUUGUAAUAAAAUGCUUAAGUCAUUUGAAUAAUAAACAUCAUCUACAUCAACAGAGGAUUGAGCAUCA
B18: chr8:116643852:116643953:-|3pUTR|ENSG00000147677|unk|FALSE|unique (ssRNA)
RNA: GGGAGUUCUACAGUCCGACGAUCUGUUGUGAAUGAGGAAUUAGGAAUUAGGAGAAUGGUAGUACAUUGGGAAAAACAUAUUUUAGUAAUUUUUAUAUUUUAAAGAUAAUCACAGAUUUUGCUGUUUGUGCAUCACCAAAAUCACAACAGAGGAUUGAGCAUCA
B19: chr8:116643852:116643953:-|3pUTR|ENSG00000147677|unk|total|mutant (ssRNA)
RNA: B18 RNA with U41C, A42C, U48C, A49C, U59C, A60C, U83C, A84C
B20: chr1:56708525:56708626:+|3pUTR|ENSG00000162409|unk|FALSE|unique (ssRNA)
RNA: GGGAGUUCUACAGUCCGACGAUCACCUUUCUCAAAUUCUUUUUGCCUCUAUUUAUUUUUGCAUUUCACCAACAGUGAUAAAAUAGUUAAAUGAAACAAAGCAAAGUAUCAACAGUCCCUUAAAUGAGAAUCCUUAUCUUUGAUCAACAGAGGAUUGAGCAUCA
B21: chr6:98868534:98874277:-|three_prime_utr|ENSG00000112234|control|control|control (ssRNA)
RNA: GGGAGUUCUACAGUCCGACGAUCAUUAAAAUUAAUGUGCUUUGUUGGGGUUUAAUUUUGGGAUUGGUUUUGGGUUUUGUUUUUAGUUGUUUUAAUGGUAAGAAUUAAGACAUUUGUAGAUUUUAAAGAAAAAUAUGAAAUUGUCAACAGAGGAUUGAGCAUCA
B22: chr9:83661418:83661519:-|3pUTR|ENSG00000135018|msi1|FALSE|unique (ssRNA)
RNA: GGGAGUUCUACAGUCCGACGAUCUAUAGUUGGGUGACCAGAUUUUGUCCUGCAUCUGUCCAGUUUAUUUGCUUUUUAAACAUUAGCCUAUGGUAGUAAUUUAUGUAGAAUAAAAGCAUUAAAAAGAAGCAAAUCAUUUGCACUCAACAGAGGAUUGAGCAUCA
B23: chr16:11872726:11872856:-|3pUTR|ENSG00000103342|msi1_unk|FALSE|overlapping (ssRNA)
RNA: GGGAGUUCUACAGUCCGACGAUCACAUAAUUGCCUACAAUAAUGAAAACCUACAGGAAUUUUUUUAUUUUUCAUUUUCCCCUUAGGCAUAUUUAGUAUUUUUCCCCCAGGCAGAUCAUUCUGAGUGUGCGAGUGUGUGUGCACCAACAGAGGAUUGAGCAUCA
B24: chr5:132541444:132541810:-|three_prime_utr|ENSG00000113525|control|control|control (ssRNA)
RNA: GGGAGUUCUACAGUCCGACGAUCAAAUUGAUAUACUUUUUUCUUAUUUAACUUAACAUUCUGUAAAAUGUCUGUUAACUUAAUAGUAUUUAUGAAAUGGUUAAGAAUUUGGUAAAUUAGUAUUUAUUUAAUGUUAUGUUGUGUCAACAGAGGAUUGAGCAUCA

Each binder was assayed against T1, UNK ZnF1-6 (called full-length) (assay: nsRBNS (natural sequence RNA bind-n-seq); RBNS binding buffer (assumed for nsRBNS): 25 mM Tris pH 7.5, 150 mM KCl, 3 mM MgCl2, 0.01% Triton X-100, 500 ug/ml BSA, 20 U/ml SUPERase-In, 4 C; UNK is unkempt and MSI1 is Musashi-1; names of the RNAs are library labels; protein concentration not given here; high values mean tight binding).
Binder B1 has a binding signal of 0.603 enrichment R.
In the case of B2, the binding signal is reported as 5.92 enrichment R.
Work on B3 yielded a binding signal of 80.9 enrichment R.
B4 gave a binding signal of 2.53 enrichment R.
Binder B5 has a binding signal of 4.62 enrichment R.
For B6, the binding signal was 5.81 enrichment R.
For B7, the binding signal was 34.3 enrichment R.
B8 showed a binding signal of 0.5 enrichment R.
With B9 the binding signal was 1.57 enrichment R.
Work on B10 yielded a binding signal of 0.273 enrichment R.
Work on B11 yielded a binding signal of 0.913 enrichment R.
In the case of B12, the binding signal is reported as 0.449 enrichment R.
B13 was tested, and the binding signal was 0.401 enrichment R.
With B14 the binding signal was 1.85 enrichment R.
B15 gave a binding signal of 0.651 enrichment R.
Work on B16 yielded a binding signal of 0.967 enrichment R.
B17 showed a binding signal of 0.956 enrichment R.
B18 was tested, and the binding signal was 22.5 enrichment R.
Work on B19 yielded a binding signal of 0.568 enrichment R.
Binder B20 has a binding signal of 0.947 enrichment R.
B21 showed a binding signal of 12.9 enrichment R.
With B22 the binding signal was 7.97 enrichment R.
B23 was tested, and the binding signal was 11.3 enrichment R.
In the case of B24, the binding signal is reported as 7.43 enrichment R.
